Measurements: PubChem BioAssay (NCI)
About 79,000 compounds went through this panel and 15% of them were active in at least one assay; those are over-represented in the sample as a whole. Calls of active or inactive are those of the source. No stated cut-off is given here; in the data, active means growth inhibition above about 70%; inactive means the rest.

What was measured:
[1] = NCI Yeast Anticancer Drug Screen. Data for the rad52 strain (AID 147);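 further: 0% = growth of vehicle-treated control cultures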; conditions: S. cerevisiae rad52 mutant growth inhibition, active compounds read high
Method in brief: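 Screen used a yeast mutant impaired in DNA repair. After compound exposure, growth was measured. Values reflect inhibition compared with vehicle-treated cells.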

[2] = NCI Yeast Anticancer Drug Screen. Data for the wt1 strain (AID 149);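 further: 0% = growth of vehicle-treated wt1 cultures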; conditions: S. cerevisiae wt1 strain (SPY 50644) growth inhibition, active compounds read high
Method in brief: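 The wt1 strain was treated with compounds, and growth was compared with vehicle-treated cultures to give inhibition.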

[3] = NCI Yeast Anticancer Drug Screen. Data for the rad50EPP+ strain (AID 151);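 further: 0% = growth of vehicle-treated control cultures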; conditions: S. cerevisiae rad50 mutant strain, active compounds read high
Method in brief: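 Exposing the rad50EPP+ strain to each compound, growth was compared with vehicle-only cultures to give inhibition.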

[4] = NCI Yeast Anticancer Drug Screen. Data for the mgt1 strain (AID 153); conditions: S. cerevisiae mgt1 mutant growth inhibition, active compounds read high
Method in brief: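 Genetically defined yeast (mgt1) treated with compound; inhibition of growth expressed against vehicle-treated controls.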

[5] = NCI Yeast Anticancer Drug Screen. Data for the rad50 strain (AID 155);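 further: 0% = growth of vehicle-only cultures of the same strain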; conditions: S. cerevisiae rad50 strain growth inhibition, active compounds read high
Method in brief: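 Cells are treated with compound, grown, and their growth is then scored against vehicle-only cultures of the same repair-deficient yeast strain.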

[6] = NCI Yeast Anticancer Drug Screen. Data for the mec2-1 strain (AID 157); conditions: S. cerevisiae mec2-1 strain, active compounds read high
Method in brief: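 Readout is yeast growth inhibition, normalised to vehicle-treated controls, in the mec2-1 strain exposed to compound.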

[7] = NCI Yeast Anticancer Drug Screen. Data for the rad14 strain (AID 159);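 further: 0% = growth of vehicle-treated control cultures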; conditions: S. cerevisiae rad14 strain growth inhibition, active compounds read high
Method in brief: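 Readout: yeast growth inhibition, referenced to vehicle-only cultures. Strain bears a defined alteration in DNA damage repair.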

[8] = NCI Yeast Anticancer Drug Screen. Data for the sgs1 mgt1 strain (AID 161);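 further: 0% = growth of cultures given vehicle only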; conditions: S. cerevisiae sgs1 mgt1 strain, active compounds read high
Method in brief: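 Compounds are added to genetically altered yeast, and growth is compared with cultures given vehicle alone to give percent inhibition.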

[9] = NCI Yeast Anticancer Drug Screen. Data for the CLN2oe strain (AID 163);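 further: 0% = growth of vehicle-only control cultures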; conditions: S. cerevisiae CLN2oe strain, active compounds read high
Method in brief: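 Values reflect how much compound exposure reduced yeast growth, referenced to vehicle-exposed cells. Assay organism is a strain with a defined genetic change affecting cell-cycle control.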

[10] = NCI Yeast Anticancer Drug Screen. Data for the cln2 rad14 strain (AID 165);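 further: 0% = growth equal to vehicle treated cultures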; conditions: S. cerevisiae cln2 rad14 strain, active compounds read high
Method in brief: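 Relative to vehicle controls, growth inhibition of compound-treated cln2 rad14 yeast was recorded.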

[11] = NCI Yeast Anticancer Drug Screen. Data for the bub3 strain (AID 167); conditions: S. cerevisiae bub3 mutant strain, active compounds read high
Method in brief: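 Part of a panel of yeast mutants defective in DNA damage repair or cell cycle regulation. Each strain is grown with compound, and inhibition is calculated relative to solvent-treated cultures.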

[12] = NCI Yeast Anticancer Drug Screen. Data for the wt2 strain (AID 169);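 further: 0% = growth of vehicle-treated yeast cultures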; conditions: S. cerevisiae wt2 strain growth inhibition, active compounds read high
Method in brief: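 Values express reduction in yeast growth under compound treatment, referenced to vehicle-treated cells.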

[13] = NCI Yeast Anticancer Drug Screen. Data for the mlh1 strain (AID 171);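 further: 0% = growth of vehicle-treated control cultures of the same strain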; conditions: S. cerevisiae mlh1 strain growth inhibition, active compounds read high
Method in brief: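 Steps: expose the defined-mutant yeast strain to compound; expose a parallel culture to vehicle; measure growth; express compound effect as inhibition relative to the vehicle culture.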

[14] = NCI Yeast Anticancer Drug Screen. Data for the mlh1 rad18 strain (AID 175); conditions: S. cerevisiae mlh1 rad18 strain growth inhibition, active compounds read high
Method in brief: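 Test agents were incubated with a yeast strain of defined genotype (DNA damage repair defect). Inhibition of growth was derived by comparison with vehicle-exposed cultures.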

[15] = NCI Yeast Anticancer Drug Screen. Data for the rad18 strain (AID 177); conditions: S. cerevisiae rad18 mutant growth inhibition, active compounds read high
Method in brief: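 A genetically defined yeast mutant impaired in DNA damage repair was treated with test compounds, then its growth was measured against cultures receiving vehicle alone.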

[16] = NCI Yeast Anticancer Drug Screen. Data for the sgs1 strain (AID 173);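 further: 0% = growth of vehicle-only control cultures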; conditions: S. cerevisiae sgs1 mutant, active compounds read high
Method in brief: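 Treat defined-mutant yeast with compound; measure growth; calculate inhibition relative to vehicle-treated cells.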

[17] = at 5.0 µM (retest, dose inferred, filed as 0.5)
[18] = at 50.0 µM (retest, dose inferred, filed as 5.0)

Measured: growth inhibition

CCOC(=O)/C(=C\c1cccc(C)c1)C(C)=O
inactive: [1]; at 1.2 µM -3% | [1]; at 3.7 µM 10% | [1]; at 11.0 µM 67% | [2]; at 1.2 µM -37% | [2]; at 3.7 µM -15% | [2]; at 11.0 µM 29% | [3]; at 1.2 µM 48% | [3]; at 3.7 µM 31% | [3]; at 11.0 µM 60% | [4]; at 1.2 µM -2% | [4]; at 3.7 µM 3% | [4]; at 11.0 µM 58% | [5]; at 1.2 µM -13% | [5]; at 3.7 µM -8% | [5]; [17] 20% | [5]; at 11.0 µM 58% | [6]; at 1.2 µM 0% | [6]; at 3.7 µM 3% | [6]; [17] -5% | [7]; at 1.2 µM -6% | [7]; at 3.7 µM -7% | [7]; at 11.0 µM 38% | [8]; [17] 19% | [9]; at 1.2 µM 11% | [9]; at 3.7 µM 4% | [9]; at 11.0 µM 55% | [10]; [17] 5% | [11]; at 1.2 µM 1% | [11]; at 3.7 µM 14% | [11]; [17] 55% | [12]; at 1.2 µM 20% | [12]; at 3.7 µM 23% | [12]; at 11.0 µM 69% | [13]; at 1.2 µM 13% | [13]; at 3.7 µM 18% | [14]; [17] 15% | [15]; at 1.2 µM 3% | [15]; at 3.7 µM 12% | [15]; at 11.0 µM 65%
active: [1]; at 33.0 µM 91% | [1]; at 100.0 µM 99% | [2]; at 33.0 µM 88% | [2]; at 100.0 µM 98% | [3]; at 33.0 µM 91% | [3]; at 100.0 µM 99% | [4]; at 33.0 µM 91% | [4]; at 100.0 µM 99% | [5]; at 33.0 µM 89% | [5]; [18] 91% | [5]; at 50.0 µM 92.3% | [5]; at 100.0 µM 98% | [6]; at 11.0 µM 71% | [6]; at 33.0 µM 95% | [6]; [18] 96% | [6]; at 50.0 µM 93.5% | [6]; at 100.0 µM 100% | [7]; at 33.0 µM 93% | [7]; at 100.0 µM 99% | [8]; [18] 94% | [8]; at 50.0 µM 92.5% | [9]; at 33.0 µM 92% | [9]; at 100.0 µM 99% | [10]; [18] 88% | [10]; at 50.0 µM 87.5% | [11]; at 11.0 µM 89% | [11]; at 33.0 µM 97% | [11]; [18] 96% | [11]; at 50.0 µM 90.2% | [11]; at 100.0 µM 99% | [12]; at 33.0 µM 92% | [12]; at 100.0 µM 99% | [13]; at 11.0 µM 80% | [13]; at 33.0 µM 95% | [13]; at 100.0 µM 98% | [14]; [18] 94% | [14]; at 50.0 µM 90.4% | [15]; at 33.0 µM 89% | [15]; at 100.0 µM 98%

CCS(=O)(=O)Nc1ccc(Nc2c3ccccc3nc3ccccc23)c(OC)c1
inactive: [1]; at 1.2 µM 62% | [2]; at 1.2 µM -36% | [2]; at 3.7 µM -42% | [2]; at 11.0 µM -38% | [2]; at 33.0 µM -4% | [2]; at 100.0 µM 62% | [3]; at 1.2 µM -1% | [3]; at 3.7 µM 17% | [3]; at 11.0 µM 48% | [4]; at 1.2 µM -28% | [4]; at 3.7 µM -35% | [4]; at 11.0 µM -28% | [4]; at 33.0 µM 3% | [4]; at 100.0 µM 64% | [5]; at 1.2 µM 51% | [5]; at 50.0 µM 24.7% | [6]; at 1.2 µM -42% | [6]; at 3.7 µM -32% | [6]; [17] 12% | [6]; at 11.0 µM 7% | [6]; at 33.0 µM 69% | [6]; at 50.0 µM 11.8% | [7]; at 1.2 µM -40% | [7]; at 3.7 µM -36% | [7]; at 11.0 µM -26% | [7]; at 33.0 µM 5% | [8]; [17] 49% | [9]; at 1.2 µM -8% | [9]; at 3.7 µM -35% | [9]; at 11.0 µM -2% | [9]; at 33.0 µM 29% | [9]; at 100.0 µM 59% | [10]; [17] 43% | [10]; at 50.0 µM 53.4% | [11]; at 1.2 µM -50% | [11]; at 3.7 µM -32% | [11]; [17] 42% | [11]; at 11.0 µM -36% | [11]; at 33.0 µM 3% | [11]; [18] 65% | [11]; at 50.0 µM 50.5% | [11]; at 100.0 µM 67% | [12]; at 1.2 µM -47% | [12]; at 3.7 µM -47% | [12]; at 11.0 µM -42% | [12]; at 33.0 µM -1% | [12]; at 100.0 µM 56% | [13]; at 1.2 µM -57% | [13]; at 3.7 µM -33% | [13]; at 11.0 µM -24% | [13]; at 33.0 µM 17% | [16]; at 1.2 µM -14% | [16]; at 3.7 µM -11% | [16]; at 11.0 µM -7% | [16]; at 33.0 µM 36% | [14]; at 50.0 µM 36% | [15]; at 1.2 µM -21% | [15]; at 3.7 µM -12% | [15]; at 11.0 µM -18% | [15]; at 33.0 µM 23%
active: [1]; at 3.7 µM 82% | [1]; at 11.0 µM 88% | [1]; at 33.0 µM 90% | [1]; at 100.0 µM 93% | [3]; at 33.0 µM 77% | [3]; at 100.0 µM 84% | [5]; at 3.7 µM 79% | [5]; [17] 86% | [5]; at 11.0 µM 86% | [5]; at 33.0 µM 91% | [5]; [18] 99% | [5]; at 100.0 µM 92% | [6]; [18] 96% | [6]; at 100.0 µM 89% | [7]; at 100.0 µM 74% | [8]; [18] 98% | [8]; at 50.0 µM 80.8% | [10]; [18] 84% | [13]; at 100.0 µM 74% | [16]; at 100.0 µM 76% | [14]; [17] 77% | [14]; [18] 97% | [15]; at 100.0 µM 74%
